In the supplement of paper PMC6279402:
Where a name gives a salt, the structure may show the parent alone. ± gives the standard deviation of the averaged measurements.

Test system: A549
Assay: relative viability (normalised to negative control = 1, bortezomib = 0) (fraction); higher = less cytotoxic
Conditions: inflammatory serum-free RHB-A with cytokines + LPS, 5 d + 24 h CellTiter-Blue
Method: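 A549 KRAS-mutant NSCLC cells, pre-treated 5 µM GSK126 or vehicle (DMSO), were seeded at 250 cells/well in 384-well plates in serum-free RHB-A medium with inflammatory cytokines/LPS and treated with Selleck kinase inhibitor and NCI oncology compounds at 30 or 300 nM in triplicate, refreshed at 48 h. Viability was read by CellTiter-Blue after 5 d plus 24 h and normalised per plate with cellHTS2 (mean of bortezomib positive control = 0, mean of negative control = 1).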

[1] = compound 30 nM, GSK126 pretreatment: 5 uM GSK126
[2] = compound 30 nM, GSK126 pretreatment: none (vehicle)
[3] = compound 300 nM, GSK126 pretreatment: 5 uM GSK126
[4] = compound 300 nM, GSK126 pretreatment: none (vehicle)

Q: Which results are given for OC[C@H]1O[C@@H](n2cnc3c2N=CNC[C@H]3O)C[C@@H]1O [Pentostatin]?
A: relative viability [1]: 0.908 ± 0.068; relative viability [2]: 0.918 ± 0.062; relative viability [3]: 0.931 ± 0.076; relative viability [4]: 0.914 ± 0.056

Q: How did the relative viability [1] turn out when S=C(NCc1ccc2c(c1)OCO2)N1CCN(c2ncnc3c2oc2ccccc23)CC1 [Amuvatinib (MP-470); MP-470] was run?
A: 0.861 ± 0.067

Q: And the relative viability [2]?
A: 0.848 ± 0.057

Q: And the relative viability [3]?
A: 0.917 ± 0.15

Q: What about the relative viability [4] of the same molecule?
A: 1.07 ± 0.072

Q: Which results are given for CO[C@H]1C(=O)[C@]2(C)[C@@H](OC)C[C@H]3OC[C@@]3(OC(C)=O)[C@H]2[C@H](OC(=O)c2ccccc2)[C@]2(O)C[C@H](OC(=O)[C@H](O)[C@@H](NC(=O)OC(C)(C)C)c3ccccc3)C(C)=C1C2(C)C [Cabazitaxel]?
A: relative viability [1]: 0.487 ± 0.065; relative viability [2]: 0.349 ± 0.054; relative viability [3]: 0.541 ± 0.061; relative viability [4]: 0.421 ± 0.077

Q: CO[C@H]1C[C@@H]2CC[C@@H](C)[C@@](O)(O2)C(=O)C(=O)N2CCCC[C@H]2C(=O)O[C@H]([C@H](C)C[C@@H]2CC[C@@H](O)[C@H](OC)C2)CC(=O)[C@H](C)/C=C(\C)[C@@H](O)[C@@H](OC)C(=O)[C@H](C)C[C@H](C)/C=C/C=C/C=C/1C [Sirolimus; RAPAMYCIN; Rapamycin(Sirolimus); Rapamycin] was tested. Which relative viability [1] did it give?
A: 0.576 ± 0.08

Q: And the relative viability [2]?
A: 0.588 ± 0.064

Q: What about the relative viability [3] of the same molecule?
A: 0.552 ± 0.066

Q: And the relative viability [4]?
A: 0.558 ± 0.07

Q: Which results are given for COc1cc2c(Oc3ccc(NC(=O)C4(C(=O)Nc5ccc(F)cc5)CC4)cc3F)ccnc2cc1OCCCN1CCOCC1?
A: relative viability [1]: 0.797 ± 0.081; relative viability [2]: 0.789 ± 0.037; relative viability [3]: 0.57 ± 0.1; relative viability [4]: 0.573 ± 0.074

Q: How did the relative viability [1] turn out when CC[C@]1(O)C[C@H]2CN(CCc3c([nH]c4ccccc34)[C@@](C(=O)OC)(c3cc4c(cc3OC)N(C=O)[C@H]3[C@@](O)(C(=O)OC)[C@H](OC(C)=O)[C@]5(CC)C=CCN6CC[C@]43[C@@H]65)C2)C1 [Vincristine sulfate] was run?
A: 0.453 ± 0.072

Q: What about the relative viability [2] of the same molecule?
A: 0.289 ± 0.031

Q: What about the relative viability [3] of the same molecule?
A: 0.388 ± 0.035

Q: What about the relative viability [4] of the same molecule?
A: 0.303 ± 0.014

Q: O=C1c2c(O)ccc(O)c2C(=O)c2c(NCCNCCO)ccc(NCCNCCO)c21 [Mitoxantrone; Mitoxantrone dihydrochloride] was tested. Which relative viability [1] did it give?
A: 0.483 ± 0.02

Q: What about the relative viability [2] of the same molecule?
A: 0.376 ± 0.022

Q: And the relative viability [3]?
A: 0.148 ± 0.013

Q: And the relative viability [4]?
A: 0.137 ± 0.008

Q: How did the relative viability [1] turn out when CC(=O)Nc1cccc(-n2c(=O)n(C3CC3)c(=O)c3c(Nc4ccc(I)cc4F)n(C)c(=O)c(C)c32)c1 was run?
A: 0.144 ± 0.01

Q: And the relative viability [2]?
A: 0.171 ± 0.011

Q: And the relative viability [3]?
A: 0.0602 ± 0.013

Q: What about the relative viability [4] of the same molecule?
A: 0.0354 ± 0.0045

Q: Which relative viability [1] does the source give for Cc1nc(Nc2ncc(C(=O)Nc3c(C)cccc3Cl)s2)cc(N2CCN(CCO)CC2)n1 [Dasatinib] here?
A: 0.89 ± 0.089

Q: And the relative viability [2]?
A: 0.882 ± 0.093

Q: What about the relative viability [3] of the same molecule?
A: 1.03 ± 0.077

Q: And the relative viability [4]?
A: 0.956 ± 0.12

Q: With COc1cc2c(N3CCN(C(=O)Nc4ccc(OC(C)C)cc4)CC3)ncnc2cc1OCCCN1CCCCC1 [Tandutinib (MLN518)] as the molecule, how does the relative viability [1] read?
A: 0.74 ± 0.03

Q: And the relative viability [2]?
A: 0.735 ± 0.071

Q: What about the relative viability [3] of the same molecule?
A: 0.829 ± 0.075

Q: What about the relative viability [4] of the same molecule?
A: 0.862 ± 0.1
